Molecules are shown by their SMILES. The campaign covered roughly 2,300 compounds. About 1,200 (52%) were called active. Inconclusive results (about 34%) are left out. The call rests on the fitted dose curve; in most records, active means well fitted inhibition curve with a large enough effect; inconclusive means small, poorly fitted or top-dose-only effect, or effect the other way; inactive means no such curve, though single readings can be large or run the other way. So high a share suggests a set chosen from earlier hits. The list shows a part of the results.

Data on 90 molecules can be found in PubChem BioAssay AID504850 (National Center for Advancing Translational Sciences (NCATS), 2011).
On the % scale 0 is the no-effect control and ±100 the full control effect; potency means the concentration at half of the fitted maximal effect.

The test can be described thus: Confirmation screen for delayed death inhibitors of the malarial parasite plastid, 48 hour incubation. Further: nearly all actives have a fitted effect of over 65% in size. To be noted: P. falciparum-infected erythrocytes, luciferase growth; series mostly up to 28.7 µM; activity change, negative = inhibition: at the top concentration. In short, it runs like this: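 Single-generation (48 h, 37 C) exposure of integrated firefly luciferase-reporter P. falciparum in red cells, 0.1% parasitemia at 2% hematocrit, Albumax-supplemented RPMI. Falling luciferase signal marks parasite growth inhibition.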
In the case of `COC(=O)c1ccc(CSc2ccccc2C)o1`, the “activity change, negative = inhibition” value is -5.45% (inactive).

For the molecule `COc1nc(NC(=O)c2ccc(F)cc2)nc(OC)c1-c1ccccc1`, the Potency is 12.6 µM (active).

As to `Cn1nnnc1Sc1ncnc2scc(-c3ccsc3)c12`, the Potency was 4.47 µM (active).

On to `Cc1ccc[n+](CC(=O)Nc2ccc(N(C)C)cc2)c1`, for which the “activity change, negative = inhibition” value is -11.7% (inactive).

On to `Cc1onc(-c2ccccc2Cl)c1C(=O)N1CC(C)CC(C)C1` (stereo not given), for which the “activity change, negative = inhibition” value is -22.2% (inactive).

Regarding `Nc1ccc(-c2c3ccc(=O)cc-3oc3cc(O)ccc23)c(C(=O)O)c1`, the “activity change, negative = inhibition” value was 3.65% (inactive).

As for `C=C1C(=O)O[C@@H]2C[C@@H](C)[C@@H]3C=CC(=O)[C@@]3(C)[C@@H](OC(C)=O)[C@H]12`, the Potency is 1.58 µM (active).

As to `COc1cc(NCc2ccc3nc(N)nc(N)c3c2C)cc(OC)c1OC`, the Potency was 0.316 µM (active).

Regarding `Cc1cc(C(C)(C)C)cc(C)c1CCNC(=O)c1c(C)noc1C`, the Potency is 12.6 µM (active).

Take `COC(=O)c1ccc(CNCC(=O)Nc2ccc(C(=O)OC)cc2)cc1`: the “activity change, negative = inhibition” value was -23.3% (inactive).

For `CCN(CC)Cc1cc2[nH]c3c4ccc(Cl)cc4ncc3c2cc1OC`, the Potency was 0.178 µM (active).

As for `CCCn1cc(S(=O)(=O)c2ccc(Cl)cc2)c(=O)c2cc(OC)ccc21`, the Potency was 12.6 µM (active).

Regarding `CCOC(=O)N1C/C(=C\c2ccccc2)C(=O)/C(=C/c2ccccc2)C1`, the Potency was 6.31 µM (active).

For `COc1ccc2[nH]c3c(NCCC4=CCCCC4)ncnc3c2c1`, the Potency was 5.62 µM (active).

Consider `Cc1ccsc1/C=N/NC(=O)c1nnn(-c2nonc2N)c1-c1ccc2c(c1)OCO2`, for which the Potency was 1.26 µM (active).

As to `CCS(=O)(=O)N1Cc2ccccc2CC1C(=O)Nc1cccc(OC)c1` (stereo not given), the “activity change, negative = inhibition” value is -17.3% (inactive).

On to `COc1ccc(C)c2sc(NC(=O)CCS(=O)(=O)c3ccccc3)nc12`, for which the “activity change, negative = inhibition” value was -24.2% (inactive).

Take `CCN(CC)C1=N/C(=C\c2ccc(OC)cc2)C(=O)N1c1ccccc1`: the Potency was 14.1 µM (active).

With `CCOc1ccc(C2c3[nH]c4ccccc4c3CCN2Cc2cccn2-c2ncccn2)cc1` (stereo not given), the Potency was 12.6 µM (active).

Take `COc1ccccc1CNC(=O)CCCn1nc(C)c2c(C)n(-c3ccccc3)nc2c1=O`: the Potency is 12.6 µM (active).

As to `Cn1nc([N+](=O)[O-])nc1Sc1nnc(-c2ccccc2)o1`, the Potency is 11.2 µM (active).

As for `CCOC(=O)c1c(C)[nH]c(C(=O)Nc2cc(OCC)c(N3CCOCC3)cc2OCC)c1C`, the Potency is 2.51 µM (active).

Regarding `O=C(NC1CCS(=O)(=O)C1)/C(=C\c1ccc(F)cc1)NC(=O)c1ccccc1` (stereo not given), the Potency is 15.8 µM (active).

As for `O=C(C1CCC1)N1CCc2cc(S(=O)(=O)NCc3ccco3)ccc21`, the “activity change, negative = inhibition” value is 22.7% (inactive).

On to `O=C1C2CCCN2C(c2ccccc2)N1c1ccc(Cl)cc1` (stereo not given), for which the “activity change, negative = inhibition” value is -19.3% (inactive).

As for `COc1cc(/C=N/NC(=S)Nc2cccc(S(=O)(=O)N(C)C)c2)cc(OC)c1O`, the “activity change, negative = inhibition” value was -5.26% (inactive).

As for `CC(C)C[C@H](NC(=O)c1nc[nH]c1C(=O)N(C)Cc1ccccc1)C(=O)OC(C)(C)C`, the Potency was 11.2 µM (active).

For the molecule `COc1ccc(NC(=O)Cc2ccc(Cl)cc2)cc1S(=O)(=O)N1CCCCC1`, the Potency is 12.6 µM (active).

Regarding `O=C(Nc1ccc(C2=NCCN2)cc1)c1ccc(C(=O)Nc2ccc(C3=NCCN3)cc2)c(Cl)c1`, the Potency is 0.891 µM (active).

With `CCOc1ccccc1NC(=S)N1CCN(c2cccc(OC)c2)CC1`, the “activity change, negative = inhibition” value is -10.4% (inactive).

Regarding `O=C(CNC(=O)c1cccc(S(=O)(=O)N2CCc3ccccc32)c1)Nc1ccc(F)c(F)c1F`, the Potency is 12.6 µM (active).

For `CC(C)C[C@@H](NC(=O)[C@H](Cc1ccccc1)NC(=O)c1cnccn1)B(O)O`, the Potency is 0.178 µM (active).

For `CCc1ccc(NC(=O)CN(c2cc(C)cc(C)c2)S(=O)(=O)c2c(C)[nH]c(=O)[nH]c2=O)cc1`, the Potency was 12.6 µM (active).

Consider `CCOc1ccc(CCNC(=O)COC(=O)c2ccc(C)s2)cc1OCC`, for which the Potency was 10 µM (active).

Regarding `Cc1ccc(SCC(=O)Nc2ccccc2C(=O)O)cc1`, the “activity change, negative = inhibition” value was 8.96% (inactive).

`Cc1ccccc1-n1nc2c(c1NC(=O)C1CCCC1)CS(=O)(=O)C2`: the “activity change, negative = inhibition” value was -20.1% (inactive).

In the case of `O=C(CCCN1C(=O)/C(=C\c2ccco2)SC1=S)Nc1ccc2ccccc2c1`, the “activity change, negative = inhibition” value was -5.51% (inactive).

As to `Cc1cccc(NC(=S)/N=C(\N)Nc2nc(C)c3ccccc3n2)c1`, the Potency is 12.6 µM (active).

With `COc1ccc(C)cc1NC(=O)C1CCN(S(=O)(=O)c2ccc3c(c2)NC(=O)CO3)CC1`, the Potency is 12.6 µM (active).

On to `CCN1CCCC1CNC(=O)c1ccc2c(c1)N(Cc1ccccc1F)C(=O)c1ccccc1S2(=O)=O` (stereo not given), for which the Potency is 5.01 µM (active).

With `CCN(CC(=O)Nc1ccc(S(=O)(=O)N2CCOCC2)cc1)Cc1ccccc1`, the Potency is 12.6 µM (active).

Regarding `COC(=O)C(=Cc1ccccc1[N+](=O)[O-])C(=O)OC`, the Potency was 4.47 µM (active).

For the molecule `CSc1ccc(/C=C/C(=O)c2ccc(NC(=O)C(C)C)cc2)cc1`, the Potency is 15.8 µM (active).

Regarding `Cn1c(CCN2CCCC2)nc2cc(NS(=O)(=O)c3ccccc3)ccc21`, the Potency was 3.55 µM (active).

Regarding `C/C(=C\C(=O)OCCCCCCCCC(=O)O)C[C@@H]1OC[C@H](C[C@@H]2O[C@H]2[C@@H](C)[C@H](C)O)[C@@H](O)[C@H]1O`, the Potency was 1.12 µM (active).

In the case of `COc1ccc(NS(=O)(=O)c2cc(OCC(N)=O)c(C)cc2Cl)cc1`, the Potency was 7.08 µM (active).

For the molecule `Cc1cccc(N2CCN(C3=NC(=O)C(Cc4ccccc4)S3)CC2)c1` (stereo not given), the Potency was 1.78 µM (active).

`CC(C)N=C(NS(=O)(=O)c1ccccc1)C(Cl)(Cl)Cl`: the Potency was 5.01 µM (active).

For the molecule `CCc1ccc(C2c3[nH]c4ccccc4c3CCN2C(=O)c2cc(C)nn2C)cc1` (stereo not given), the Potency is 5.01 µM (active).

As to `CCOc1ccc(S(=O)(=O)N2CCN(C(=O)CCOc3ccccc3C)CC2)cc1`, the Potency was 12.6 µM (active).

For the molecule `CC(=O)/C(C#N)=C1\NC(=O)C(Cc2cc(Cl)ccc2Cl)S1` (stereo not given), the Potency is 14.1 µM (active).

Regarding `Cc1csc(NC(=O)Cc2coc3cc(C)c(C(C)C)cc23)n1`, the Potency was 14.1 µM (active).

With `CN(C)c1ccc(O)c2c1CC1CC3[C@@H](N(C)C)C(=O)C(C(N)=O)=C(O)[C@]3(O)C(=O)C1=C2O` (stereo not given in full), the Potency was 2.24 µM (active).

For the molecule `CCn1c(=O)n(CC)c2cc(N3CCCC3)c(NC(=O)c3ccc(C)cc3)cc21`, the Potency is 11.2 µM (active).

Turning to `Cc1cc(=O)oc2ccc(OCC(=O)N3CCc4ccccc43)cc12`, the Potency is 10 µM (active).

As to `C/C(CC(=O)NC1CCCCC1)=N\NC(=O)COc1ccc(C)cc1Br`, the “activity change, negative = inhibition” value is -22.2% (inactive).

Take `CCOC(=O)C1CCCCN1Cc1cccc(OCc2ccccc2)c1` (stereo not given): the Potency is 14.1 µM (active).

On to `O=[N+]([O-])c1ccc(CNC2CCCc3ccccc32)cc1` (stereo not given), for which the “activity change, negative = inhibition” value is -49.5% (inactive).

On to `Cc1ccc(C(=O)OCc2nnc(-c3ccc(Br)cc3)o2)cc1`, for which the “activity change, negative = inhibition” value was -7.51% (inactive).

As to `O=C(c1ccco1)N1CCN(C(=O)C2CCCc3c2[nH]c2ccc(Cl)cc32)CC1` (stereo not given), the Potency is 14.1 µM (active).

In the case of `COc1ccccc1CNC(=O)c1ccc(-c2ccccc2Cl)o1`, the Potency was 12.6 µM (active).

In the case of `CC(C)N(c1ccccc1)c1ccc(NC(=O)CCl)cc1`, the Potency is 11.2 µM (active).

Consider `CC(C)C[C@H](NC(=O)c1[nH]cnc1C(=O)N[C@@H](Cc1ccccc1)C(=O)OC(C)(C)C)C(=O)OC(C)(C)C`, for which the Potency was 6.31 µM (active).

Consider `Cc1c(/C=N/Nc2nc3ccccc3[nH]2)c2ccccc2n1C`, for which the Potency was 0.708 µM (active).

For the molecule `CC1(C)Cc2c(ccc3ccccc23)C(c2cc3ccccc3oc2=O)=N1`, the Potency is 12.6 µM (active).

For the molecule `Cc1cc(F)ccc1S(=O)(=O)Nc1ccccc1C(=O)Nc1ccccc1-c1nc2ccccc2[nH]1`, the Potency is 5.62 µM (active).

Turning to `O=C(/C=C/c1ccccc1)/C=C/c1ccccc1`, the Potency is 11.2 µM (active).

Turning to `CN(CCNC(=O)c1ccc(CS(=O)(=O)c2ccc(Br)cc2)o1)CCc1ccccc1`, the Potency was 4.47 µM (active).

Take `Clc1ccc(-c2c[n+](Cc3ccc(Cl)cc3Cl)c3n2CCCCC3)cc1`: the Potency is 1.26 µM (active).

`COC(=O)CCC(=O)OC1(C)C(=O)C=C2C=C(C3CC3)N(CCCOC(C)C)C=C2C1=O` (stereo not given): the Potency was 2 µM (active).

Take `Cc1cccc(C(=O)Nc2ccccc2SCC2CSc3nc4ccccc4c(=O)n32)c1` (stereo not given): the Potency is 11.2 µM (active).

As to `O=C(NCc1ccccc1)C(c1cccnc1)N(C(=O)c1ccccn1)c1ccccc1F` (stereo not given), the “activity change, negative = inhibition” value was -19.9% (inactive).

With `COc1cccc2sc(NNC(=O)c3nc4ccccc4s3)nc12`, the Potency is 15.8 µM (active).

Turning to `CCOC(=O)CCC(=O)Nc1ncnc2c1C(c1ccccc1)c1c(ccc3ccccc13)O2` (stereo not given), the Potency is 8.91 µM (active).

In the case of `Cc1cc(OCC(=O)N2CCCC2)cc(C)c1Cl`, the “activity change, negative = inhibition” value was -29.2% (inactive).

As to `Cc1cc(=O)oc2c3c(cc(OCC(=O)Nc4cccnc4)c12)OC(C)(C)CC3`, the Potency is 3.98 µM (active).

For `COc1ccc(-c2oc3ncn(Cc4ccco4)c(=N)c3c2-c2ccc(OC)cc2)cc1`, the Potency was 7.94 µM (active).

Take `CC(NC(=O)CCl)c1ccccc1Br` (stereo not given): the Potency is 2.24 µM (active).

For `CNC(=S)N(CCc1c(C)[nH]c2ccc(C)cc12)Cc1cc(OC)c(OC)c(OC)c1`, the Potency is 12.6 µM (active).

Regarding `Cc1cc(C)c(/C=C(\C#N)C(N)=S)c(C)c1`, the “activity change, negative = inhibition” value was -25.2% (inactive).

Regarding `COc1ccc(C(C)(C)C)cc1NC(=O)c1[nH]c(C)c(C(C)=O)c1C`, the Potency was 7.94 µM (active).

As for `CN(C)c1cc[n+](CC(=O)Nc2ccc(OC(F)F)cc2)cc1`, the Potency is 2.82 µM (active).

For the molecule `Cc1sc2nc[nH]c(=O)c2c1-c1ccc(Cl)cc1`, the “activity change, negative = inhibition” value was -18.2% (inactive).

For `CC[C@]1([C@H]2O[C@@H]([C@@H]3O[C@](O)(CO)[C@@H](C)C[C@H]3C)C[C@H]2C)CC[C@@H]([C@]2(C)CC[C@@]3(C[C@@H](O)[C@@H](C)[C@@H]([C@H](C)[C@H](OC)[C@H](C)C(=O)O)O3)O2)O1`, the Potency was 0.141 µM (active).

For the molecule `O=C(NCc1ccc(F)cc1)C1CCN(S(=O)(=O)c2ccc(Br)s2)CC1`, the Potency is 12.6 µM (active).

Consider `COc1cccc(F)c1C(C[N+](=O)[O-])c1c(N)n(C)c(=O)n(C)c1=O` (stereo not given), for which the Potency is 5.01 µM (active).

With `Cc1c(Cl)cccc1NC(CC(=O)c1ccccc1)C(=O)O` (stereo not given), the “activity change, negative = inhibition” value is -3.76% (inactive).

On to `O=C(Oc1nsnc1N1CCCCC1)N1CCOCC1`, for which the Potency is 12.6 µM (active).

Consider `COCCNC(=O)CCCCCN1C(=O)CCC1=O`, for which the “activity change, negative = inhibition” value was -8.65% (inactive).

As for `CCC(C(=O)O)C1OC(C(C)C(O)C(C)C(=O)C(CC)C2OC3(C=CC(O)C4(CCC(C)(C5CCC(O)(CC)C(C)O5)O4)O3)C(C)CC2C)C(C)CC1C` (stereo not given), the Potency is 0.251 µM (active).
